Test results published in PubChem BioAssay (Tox21).
Records with an inconclusive call do not appear. Activity calls are given as the source filed them. Unless noted, calls follow the shape of the dose curve; as a rule, active = well fitted curve in the direction sought with a large enough effect in the repeat runs; inconclusive = weak or mixed curves; inactive = no such curve, though single readings can be large; an effect the other way counts as inactive or inconclusive.

Tests used:
[1] = qHTS assay to identify small molecule antagonists of the sonic hedgehog signaling (Shh) pathway (AID 1259369; calls by dose curve; also: nearly all actives have a fitted effect of over 45% in size)
Summary of the method: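 Gli1 transcriptional reporter (firefly Luc) in NIH/3T3 background, conditioned-medium activated. 24hr exposure, luminescence endpoint.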

[2] = target: Estrogen receptor beta (Homo sapiens) (UniProt Q92731); assay: qHTS assay to identify small molecule agonists of the estrogen receptor beta (ER-beta) signaling pathway (AID 1259377; active = well fitted activation curve with a large enough effect in the signal ratio in the repeat runs, not every such curve was filed as active; the % refers to the signal ratio)
Sequence of Estrogen receptor beta (Homo sapiens) (Q92731 whole entry, looked up): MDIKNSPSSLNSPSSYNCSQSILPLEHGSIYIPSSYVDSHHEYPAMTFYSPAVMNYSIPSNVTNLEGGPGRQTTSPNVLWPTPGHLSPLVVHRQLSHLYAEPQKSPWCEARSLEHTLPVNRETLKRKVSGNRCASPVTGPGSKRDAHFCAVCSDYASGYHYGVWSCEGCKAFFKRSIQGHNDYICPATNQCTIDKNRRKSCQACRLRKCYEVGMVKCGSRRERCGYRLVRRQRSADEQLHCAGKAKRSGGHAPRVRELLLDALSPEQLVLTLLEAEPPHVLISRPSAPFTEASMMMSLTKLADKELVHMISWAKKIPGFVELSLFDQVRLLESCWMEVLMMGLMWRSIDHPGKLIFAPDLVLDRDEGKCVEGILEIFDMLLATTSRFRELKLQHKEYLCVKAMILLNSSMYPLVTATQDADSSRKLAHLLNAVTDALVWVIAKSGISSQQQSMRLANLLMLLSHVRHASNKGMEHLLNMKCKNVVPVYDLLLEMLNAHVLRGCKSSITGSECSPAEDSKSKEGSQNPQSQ
Summary of the method: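 A UAS-controlled beta-lactamase reporter in ER-beta-UAS-bla HEK293T cells reports receptor activation. Compounds act for 16 hr at 37C in 2% charcoal-stripped serum, and a FRET substrate is read by fluorescence after 2 hours.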

[3] = target: Estrogen receptor beta (Homo sapiens) (UniProt Q92731); assay: qHTS assay to identify small molecule antagonists of the estrogen receptor beta (ER-beta) signaling pathway (AID 1259378; active = well fitted inhibition curve with a large enough effect in the signal ratio in the repeat runs, not every such curve was filed as active; the % refers to the signal ratio)
Summary of the method: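 ER-beta-UAS-bla HEK293T (GripTite) cells in 2% charcoal-stripped FBS medium were preincubated 6 hr at 37C, dosed with compound, then stimulated with 1 nM E2 (final) for 16 hr; beta-lactamase reporter read by B/G FRET fluorescence after 2 hr substrate loading.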

[4] = qHTS assay to identify small molecule agonists of the androgen receptor (AR) signaling pathway in the presence of an antagonist - cell viability counter screen (AID 1259379);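 also: MDA-kb2 human breast cancer cells carrying an MMTV luciferase reporter; series mostly up to about 92 µM; nearly all actives have a fitted effect of over 25% in size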
Summary of the method: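 Counter screen for cell viability run in parallel with the AR agonist-mode luciferase assay. MDA-kb2 cells were co-treated with nilutamide (3.0uM final) and compounds, then incubated 16 hr at 37C, and CellTiter-Fluor fluorescence was measured.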

[5] = qHTS assay to identify small molecule agonists of the estrogen receptor beta (ER-beta) signaling pathway - cell viability counter screen (AID 1259380); also: nearly all actives have a fitted effect of over 30% in size
Summary of the method: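 In this qHTS counter screen, HEK293T cells carrying an ER-beta/UAS beta-lactamase reporter, grown in 2% charcoal-stripped FBS, received compound for 16 hr; ATP-based CellTiter-Glo luminescence was then read after 30 min at room temperature.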

[6] = qHTS assay to identify small molecule antagonists of the estrogen receptor beta (ER-beta) signaling pathway - cell viability counter screen (AID 1259382); also: series mostly up to about 92 µM; nearly all actives have a fitted effect of over 55% in size
Summary of the method: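 HEK293T ER-beta-UAS-bla, 2% charcoal-stripped FBS; compounds + 1nM E2 16 hr 37C; CellTiter-Glo luminescence, 30 min RT.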

[7] = qHTS assay to identify small molecule agonists or antagonists of the thyroid stimulating hormone receptor (TSHR) signaling pathway - wild type cell line counter screen (AID 1259384; calls by dose curve)
Summary of the method: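 Wild-type HEK293 cells were plated 18 h at 37 C/5% CO2, pin-dosed with compound plus Ro20-1724 medium, held 30 min at room temperature, then given cAMP-d2 and anti-cAMP-cryptate; fluorescence was read after 1 h. Fifteen concentrations, triplicate.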

[8] = target: Thyrotropin receptor (Homo sapiens) (UniProt P16473); assay: qHTS assay to identify small molecule antagonists of the thyroid stimulating hormone receptor (TSHR) signaling pathway (AID 1259385; calls by dose curve; also: nearly all actives have a fitted effect of over 20% in size)
Sequence of Thyrotropin receptor (Homo sapiens) (P16473 whole entry, looked up): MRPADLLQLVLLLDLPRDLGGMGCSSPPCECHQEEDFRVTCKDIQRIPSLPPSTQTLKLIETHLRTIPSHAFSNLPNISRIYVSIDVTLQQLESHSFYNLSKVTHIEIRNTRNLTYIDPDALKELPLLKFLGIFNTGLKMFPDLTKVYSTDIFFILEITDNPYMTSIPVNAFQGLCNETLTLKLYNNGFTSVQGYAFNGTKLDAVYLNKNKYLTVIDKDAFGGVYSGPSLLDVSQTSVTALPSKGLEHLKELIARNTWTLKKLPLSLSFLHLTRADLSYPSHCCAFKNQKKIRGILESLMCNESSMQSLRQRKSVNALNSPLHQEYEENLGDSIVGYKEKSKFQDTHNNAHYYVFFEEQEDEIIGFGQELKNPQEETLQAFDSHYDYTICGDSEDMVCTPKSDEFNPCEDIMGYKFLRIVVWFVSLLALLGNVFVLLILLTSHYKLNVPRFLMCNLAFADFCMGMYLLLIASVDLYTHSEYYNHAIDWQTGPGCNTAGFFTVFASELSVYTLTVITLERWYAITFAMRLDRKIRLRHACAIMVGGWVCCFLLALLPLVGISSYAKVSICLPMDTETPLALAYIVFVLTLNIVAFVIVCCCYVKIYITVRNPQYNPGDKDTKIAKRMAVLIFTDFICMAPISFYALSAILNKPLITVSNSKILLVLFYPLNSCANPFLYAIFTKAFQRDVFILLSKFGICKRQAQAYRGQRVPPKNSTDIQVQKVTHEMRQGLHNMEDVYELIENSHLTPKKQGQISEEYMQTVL
Summary of the method: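 TSHR-HEK293 cells were plated and held 18 h at 37C/5% CO2, then given compound plus Ro20-1724 and stimulated with TSH at 1.5 ng/mL final. After 30 min at room temperature, cAMP was detected with cAMP-d2/anti-cAMP-cryptate (1 h) by fluorescence.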

[9] = qHTS assay to identify small molecule agonists of the estrogen receptor alpha (ER-alpha) signaling pathway in the presence of an antagonist - cell viability counter screen (AID 1259386);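 also: series mostly up to about 92 µM; cells exposed to compounds for 22 h at 37 °C before the viability read; nearly all actives have a fitted effect of over 30% in size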
Summary of the method: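 Steps: 5-day stripped-FBS culture; seed and incubate 24hr; add ICI-182,780 (10.0nM final); pin 15-point compound titration; incubate 22hr at 37C; add CellTiter-Fluor at 21hr; read fluorescence.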

[10] = target: Progesterone receptor (Homo sapiens) (UniProt P06401); assay: qHTS assay to identify small molecule agonists of the progesterone receptor (PR) signaling pathway (AID 1346784; calls by dose curve; also: nearly all actives have a fitted effect of over 30% in size)
Sequence of Progesterone receptor (Homo sapiens) (P06401 whole entry, looked up): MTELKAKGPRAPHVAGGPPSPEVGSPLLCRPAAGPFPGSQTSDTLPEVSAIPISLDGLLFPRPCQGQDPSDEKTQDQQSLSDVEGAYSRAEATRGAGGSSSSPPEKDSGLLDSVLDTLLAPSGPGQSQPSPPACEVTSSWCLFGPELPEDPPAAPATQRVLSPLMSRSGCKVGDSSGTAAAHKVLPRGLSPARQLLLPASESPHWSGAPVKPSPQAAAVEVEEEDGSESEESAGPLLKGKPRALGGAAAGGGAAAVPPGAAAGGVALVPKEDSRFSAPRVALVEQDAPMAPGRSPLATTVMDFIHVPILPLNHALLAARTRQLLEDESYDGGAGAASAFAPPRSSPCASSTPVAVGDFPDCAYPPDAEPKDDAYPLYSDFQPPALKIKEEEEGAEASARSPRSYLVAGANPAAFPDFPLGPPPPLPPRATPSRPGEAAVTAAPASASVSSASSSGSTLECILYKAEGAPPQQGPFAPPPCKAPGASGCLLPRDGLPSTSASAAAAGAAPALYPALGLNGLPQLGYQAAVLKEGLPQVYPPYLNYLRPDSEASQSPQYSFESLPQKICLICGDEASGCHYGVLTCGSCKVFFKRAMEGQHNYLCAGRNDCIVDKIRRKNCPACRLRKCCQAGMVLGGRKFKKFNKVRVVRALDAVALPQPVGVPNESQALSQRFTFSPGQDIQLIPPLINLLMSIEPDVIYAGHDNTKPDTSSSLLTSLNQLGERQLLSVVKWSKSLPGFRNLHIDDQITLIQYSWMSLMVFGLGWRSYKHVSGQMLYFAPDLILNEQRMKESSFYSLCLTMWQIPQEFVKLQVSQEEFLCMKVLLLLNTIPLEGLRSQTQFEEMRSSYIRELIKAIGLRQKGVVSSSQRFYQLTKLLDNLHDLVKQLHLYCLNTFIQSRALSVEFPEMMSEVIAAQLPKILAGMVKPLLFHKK
Summary of the method: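 Agonist mode, quantitative HTS format in a HEK 293T line expressing a UAS-controlled beta-lactamase reporter; 16 hr compound exposure at 37C in 2% charcoal-stripped FBS, then LiveBLAzer B/G FRET fluorescence.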

[11] = target: Progesterone receptor (Homo sapiens) (UniProt P06401); assay: qHTS assay to identify small molecule antagonists of the progesterone receptor (PR) signaling pathway (AID 1346795; active = well fitted inhibition curve with a large enough effect in the signal ratio in the repeat runs, not every such curve was filed as active; the % refers to the signal ratio)
Summary of the method: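 HEK293T PR-UAS-bla reporter cells in charcoal-stripped serum (2%) received compound after a 6 hr settling period, followed by R5020 agonist at 1 nM final; 16 hr incubation preceded the FRET substrate step and fluorescence measurement.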

[12] = qHTS assay to identify small molecule antagonists of the progesterone receptor (PR) signaling pathway - cell viability counter screen (AID 1346798); also: series mostly up to about 92 µM; nearly all actives have a fitted effect of over 50% in size
Summary of the method: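 Same-well multiplex: after 16 hr at 37C with compound and R5020 stimulation, HEK293T cells carrying a UAS-bla reporter received LiveBLAzer substrate (2 hr RT), then CellTiter-Glo (30 min RT) for luminescent viability.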

[13] = qHTS assay to identify small molecule agonists of the progesterone receptor (PR) signaling pathway - cell viability counter screen (AID 1346799; calls by dose curve; also: nearly all actives have a fitted effect of over 45% in size)
Summary of the method: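 Counter screen for cytotoxicity: compound-treated PR-UAS-bla HEK293T cells (16 hr, 37C, 5% CO2) were assayed with CellTiter-Glo, luminescence measured after 30 min at room temperature.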

[14] = qHTS assay to identify small molecule antagonists of the TGF-beta/Smad signaling pathway - cell viability counter screen (AID 1346824); also: nearly all actives have a fitted effect of over 50% in size
Summary of the method: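 SBE-bla HEK 293T cells were plated overnight at 37 C, then given compounds in DMSO plus TGF-beta1 (added as 0.25 ng/mL solution) for 5 hr. After the bla read, CellTiter-Glo was added to the same wells and luminescence read after 30 min at room temperature.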

[15] = qHTS assay to identify small molecule agonists of the TGF-beta/Smad signaling pathway - cell viability counter screen (AID 1346829); also: top concentration of the series differs between compounds; nearly all actives have a fitted effect of over 45% in size
Summary of the method: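 CellTiter-Glo luminescence readout; SBE-bla HEK 293T cells, overnight plating, compound 5 hr at 37 C/5% CO2, then bla substrate 2 hr RT, then CellTiter-Glo 30 min RT.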

[16] = qHTS assay to identify small molecule agonists of the TGF-beta/Smad signaling pathway (AID 1346859; active = well fitted activation curve with a large enough effect in the signal ratio in the repeat runs, not every such curve was filed as active; the % refers to the signal ratio; also: series mostly up to about 77 µM)
Summary of the method: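 Smad-responsive beta-lactamase reporter cells (HEK 293T) received compounds from DMSO stocks after overnight attachment, were incubated 5 hr, then treated 2 hr with FRET substrate before dual-emission fluorescence measurement (405 nm excitation).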

[17] = target: Thyrotropin-releasing hormone receptor (Homo sapiens) (UniProt P34981); assay: qHTS assay to identify small molecule antagonists of the thyrotropin-releasing hormone receptor (TRHR) signaling pathway (AID 1346877; active = well fitted inhibition curve with a large enough effect in the repeat runs, not every such curve was filed as active; also: series mostly up to about 51 µM)
Sequence of Thyrotropin-releasing hormone receptor (Homo sapiens) (P34981 whole entry, looked up): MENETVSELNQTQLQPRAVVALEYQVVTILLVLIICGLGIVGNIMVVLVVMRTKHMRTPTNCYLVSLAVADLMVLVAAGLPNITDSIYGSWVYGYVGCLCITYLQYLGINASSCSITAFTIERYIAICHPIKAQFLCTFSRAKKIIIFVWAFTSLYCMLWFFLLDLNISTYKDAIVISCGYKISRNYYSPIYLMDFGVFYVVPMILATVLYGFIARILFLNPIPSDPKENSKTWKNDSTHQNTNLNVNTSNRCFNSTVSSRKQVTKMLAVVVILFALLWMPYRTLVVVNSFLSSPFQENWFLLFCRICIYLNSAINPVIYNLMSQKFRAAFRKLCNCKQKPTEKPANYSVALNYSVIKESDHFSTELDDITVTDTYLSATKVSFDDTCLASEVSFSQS
Summary of the method: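 Human TRHR in HEK293 cells; inhibition of the intracellular calcium rise triggered by 1 nM TRH was followed by fluorescence over 3 min. Compounds were run at 15 concentrations, three replicates each.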

[18] = target: Thyrotropin-releasing hormone receptor (Homo sapiens) (UniProt P34981); assay: qHTS assay to identify small molecule agonists of the thyrotropin-releasing hormone receptor (TRHR) signaling pathway (AID 1346891; calls by dose curve;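 also: HEK293 cells expressing TRHR with calcium dye readout; series mostly up to about 58 µM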)
Summary of the method: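 Agonist-mode calcium mobilisation screen: TRHR-transfected HEK293 cells cultured overnight (18 h), dye-loaded for 2 h at 37 °C, exposed to compounds, and monitored by fluorescence for 3 min.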

[19] = target: Androgen receptor (Homo sapiens) (UniProt P10275); assay: qHTS assay to identify small molecule agonists of the androgen receptor (AR) signaling pathway in the presence of an antagonist (AID 1259381; calls by dose curve; also: nearly all actives have a fitted effect of over 15% in size)
Sequence of Androgen receptor (Homo sapiens) (P10275 whole entry, looked up): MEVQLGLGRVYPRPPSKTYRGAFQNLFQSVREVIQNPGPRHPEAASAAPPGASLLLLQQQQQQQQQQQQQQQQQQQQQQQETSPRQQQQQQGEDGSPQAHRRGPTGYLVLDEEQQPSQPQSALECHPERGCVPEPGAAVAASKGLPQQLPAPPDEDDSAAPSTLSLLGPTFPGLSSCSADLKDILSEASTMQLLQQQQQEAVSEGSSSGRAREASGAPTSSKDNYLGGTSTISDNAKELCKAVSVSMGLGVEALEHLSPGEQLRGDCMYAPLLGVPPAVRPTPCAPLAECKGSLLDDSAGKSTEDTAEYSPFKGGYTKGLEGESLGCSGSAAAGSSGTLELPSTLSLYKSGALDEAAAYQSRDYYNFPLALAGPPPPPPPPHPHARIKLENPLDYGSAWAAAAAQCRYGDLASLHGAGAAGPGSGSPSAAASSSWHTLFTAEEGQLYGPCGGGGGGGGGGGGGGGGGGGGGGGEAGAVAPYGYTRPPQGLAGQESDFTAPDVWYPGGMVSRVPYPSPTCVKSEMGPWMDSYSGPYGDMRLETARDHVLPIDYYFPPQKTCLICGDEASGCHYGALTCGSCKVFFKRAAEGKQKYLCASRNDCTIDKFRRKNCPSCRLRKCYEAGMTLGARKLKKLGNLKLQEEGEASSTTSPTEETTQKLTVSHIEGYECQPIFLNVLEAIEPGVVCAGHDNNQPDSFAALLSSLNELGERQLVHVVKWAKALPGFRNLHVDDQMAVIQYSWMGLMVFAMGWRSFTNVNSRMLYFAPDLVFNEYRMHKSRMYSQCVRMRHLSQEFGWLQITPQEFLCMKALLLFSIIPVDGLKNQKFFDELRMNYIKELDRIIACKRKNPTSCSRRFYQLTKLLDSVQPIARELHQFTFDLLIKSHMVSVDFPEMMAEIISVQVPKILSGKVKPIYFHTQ
Summary of the method: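 AR antagonist background: nilutamide 3.0uM final. Cell line: MDA-kb2, MMTV-driven luciferase, responsive to both AR and GR. Exposure 16hr, 37C, no CO2; ONE-Glo luminescence.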

[20] = target: Estrogen receptor (Homo sapiens) (UniProt P03372); assay: qHTS assay to identify small molecule agonists of the estrogen receptor alpha (ER-alpha) signaling pathway in the presence of an antagonist (AID 1259383; calls by dose curve; also: top concentration of the series differs between compounds; nearly all actives have a fitted effect of over 15% in size)
Sequence of Estrogen receptor (Homo sapiens) (P03372 whole entry, looked up): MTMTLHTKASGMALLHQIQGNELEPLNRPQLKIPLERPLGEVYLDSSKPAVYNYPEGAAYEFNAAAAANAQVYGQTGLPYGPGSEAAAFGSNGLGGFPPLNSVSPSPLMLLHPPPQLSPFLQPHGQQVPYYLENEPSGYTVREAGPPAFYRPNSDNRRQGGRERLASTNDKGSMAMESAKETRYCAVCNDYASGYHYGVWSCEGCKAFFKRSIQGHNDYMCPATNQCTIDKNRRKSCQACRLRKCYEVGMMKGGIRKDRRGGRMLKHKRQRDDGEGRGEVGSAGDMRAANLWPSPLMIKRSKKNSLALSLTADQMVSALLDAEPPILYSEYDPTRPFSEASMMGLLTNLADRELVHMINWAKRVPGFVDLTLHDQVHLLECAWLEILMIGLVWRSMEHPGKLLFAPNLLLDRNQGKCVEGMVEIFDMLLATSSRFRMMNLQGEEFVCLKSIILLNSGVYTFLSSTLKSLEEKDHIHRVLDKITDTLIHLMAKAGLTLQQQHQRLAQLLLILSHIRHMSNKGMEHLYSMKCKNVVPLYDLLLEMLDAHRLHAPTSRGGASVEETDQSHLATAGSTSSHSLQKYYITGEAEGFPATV
Summary of the method: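 ER-alpha agonism measured under antagonist challenge: 10.0nM ICI-182,780 (final) plus compound, 15 concentrations, 22hr, VM7Luc4E2 ERE-luciferase cells. Read by luminescence.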

Measured: Potency

CS(=O)(=O)c1ccc(Cl)cc1
not listed: [17] | [18] | [19] | [20]
inactive: all other assays above

NC1CCCCC1N (stereo not drawn)
not listed: [7] | [17] | [18] | [19] | [20]
inactive: all other assays above

COC(=O)/C=C\C(=O)OC
not listed: [7] | [19] | [20]
inactive: all other assays above

Cc1ccc(C(C)C)cc1
not listed: [2] | [3]
inactive: all other assays above

CCOC(=O)c1ccc(O)cc1
not listed: [2] | [19]
inactive: all other assays above

CCN(CC)CCNC(=O)c1ccc(N)cc1
not listed: [7] | [14] | [17] | [18] | [19] | [20]
inactive: all other assays above
